PubChem BioAssay AID2289 (National Center for Advancing Translational Sciences (NCATS), 2010)
Screen size: about 340,000 compounds; about 3,300 (0.97%) were called active. About 9% were inconclusive and are not listed. The call rests on the fitted dose curve; in most records, active means well fitted inhibition curve with a large enough effect; inconclusive means small, poorly fitted or top-dose-only effect, or effect the other way; inactive means flat fitted curve, though single readings scatter. This is one part of the list.

experiment: qHTS Assay for Modulators of miRNAs and/or Inhibitors of miR-21; conditions: HeLa miR-21-FLuc reporter, luciferase luminescence, 48 h; actives lower the signal; further: nearly all actives have a fitted effect of over 55% in size
Summary of the method: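 HeLa cells endogenously expressing miR-21, stably carrying CMV-driven firefly luciferase with a downstream miR-21 binding site, 2000 cells/well. Titrations up to approximately 40 uM, 48 hours; luciferase luminescence read.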
Potency means the concentration at half of the fitted maximal effect.

Potency, active:
O=C(Nc1ccn(-c2ccccc2)n1)c1ccccc1Br 13.1 µM
c1csc(CSc2nnc3sc4ccccc4n23)c1 8.26 µM
CCCCOC(=O)Nc1ccc2c(C)cc(=O)oc2c1 1.17 µM
O=C(O)c1cnn(-c2nc(-c3ccc(Cl)c(Cl)c3)cs2)c1C(F)(F)F 5.21 µM
Cc1nc2ccc(NC(=O)c3ccc(Br)o3)cc2s1 2.93 µM
CC(OC(=O)CNC(=O)c1ccccc1F)C(=O)Nc1nc(-c2ccccc2)cs1 (centres undefined) 4.65 µM
O=C(Nc1ccccc1)OCCOc1ccccc1 3.69 µM
Cc1ccc(-c2nc(C#N)c(NCC3CCCO3)o2)cc1 (centres undefined) 13.1 µM
Cc1ccccc1-c1nnc(-c2ccc(Cl)cc2)o1 2.07 µM
N=C1C(c2nc3ccccc3[nH]2)=C(O)CN1c1ccc(F)cc1 14.7 µM
Cc1nn(C)cc1/C=C/C(=O)c1cccs1 13.1 µM
CCCCNC(=S)Nc1ccc(-c2nc3ccc(C)cc3s2)cc1 0.826 µM
Brc1c(CSc2nc3ccccc3s2)nc2ncccn12 3.29 µM
COc1ccc(/C(C)=N/Nc2nncc3ccccc23)cc1 0.826 µM
N/C(=N\OC(=O)c1ccc(Cl)cc1)c1cccnc1 2.61 µM
Cc1nc2cc(Cl)c(Cl)cc2nc1C 16.5 µM
S=C(Nc1ccccc1)c1nc2ccccc2s1 2.07 µM
CC(C)c1ccc(NC(=O)COc2ccc(F)cc2C(=O)c2cnn(-c3ccccc3)c2)cc1 2.93 µM
Cc1ccc2oc(C(=O)Nc3nonc3C)c(C)c2c1 4.65 µM
Cc1ccc(NC(=O)c2sc3nc(N)c(C#N)cc3c2N)cc1 5.85 µM
CN(c1cc(=O)n2ccccc2n1)C1CCCCC1 13.1 µM
O=C(Nc1ccc(Cl)cc1)OCc1ccccn1 5.85 µM
Cc1ccc(CC(=O)O/N=C(\N)c2ccccn2)cc1 4.14 µM
O=C(CCCn1c(=O)c2cccn2c2ccccc21)NCCc1ccc(Cl)cc1 1.47 µM
C/C(=N\NC(=O)c1sccc1C)c1ccncc1 2.93 µM
COc1ccc2nc(SCc3ccccc3)nc(C)c2c1 1.17 µM
O=C(N/N=C/C(Cl)=C\c1ccccc1)c1ccco1 3.69 µM
O=c1c(Br)c(N2CCCC2)cnn1-c1ccccc1 1.85 µM
COc1cc(C2NC(=O)c3c(sc4c3CCN(C)C4)N2)ccc1OC(=O)c1ccccc1 (centres undefined) 13.1 µM
Cc1cc2cc(C=C(C#N)C#N)c(Cl)nc2cc1C 7.36 µM
Cc1ccc(O)c(-n2nc3ccccc3n2)c1 11.7 µM
CCC(NC(=O)c1ccccc1NC(=O)c1ccc(OC)cc1)C(=O)N1CCCC1 (centres undefined) 6.56 µM
COc1ccc(NC(=O)CSc2nnc(NC(=O)Nc3ccc(OC)cc3)s2)cc1 0.826 µM
CCCCOC(=O)Nc1ccc(N2CCOCC2)cc1 7.36 µM
Cc1cc(-c2ccccc2)nc(-c2ccccc2)c1C 7.36 µM
Cc1c(-c2nnc(SCC(=O)Nc3ccccc3F)o2)nnn1-c1ccc(F)cc1 2.93 µM
Cc1ccc(-n2ncc3c(NC4CCCCC4)ncnc32)cc1 0.521 µM
COc1ccc(OCc2cc(C(=O)N3CCCC(O)C3)no2)c2ccccc12 (centres undefined) 5.85 µM
CN(C)c1ccc(-c2ccc3c(=O)c4ccccc4n(C)c3c2)cn1 4.65 µM
C=CCn1c(SCC(N)=O)nnc1-c1cc2c(s1)CCC(CC)C2 (centres undefined) 13.1 µM
COc1cc(SC)ccc1C(=O)Nc1ncc(Cl)cc1Cl 1.85 µM
CN1CCN(C(=O)c2cccc(COc3cc(Cl)ccc3Cl)c2)CC1 16.5 µM
COc1cc(C)ccc1OCCOc1ccccc1Cl 14.7 µM
Oc1ccc(-c2csc(NCc3ccco3)n2)cc1 4.65 µM
CCn1c(O)c(/C=C2\C=Nc3ccccc32)sc1=O 1.17 µM
Clc1ccccc1/C=C/c1nc(-c2cccnc2)no1 0.656 µM
COc1ccc(-c2cc(CS(=O)(=O)c3ccccc3)on2)cc1 4.65 µM
Oc1c(/C=N/Nc2cccc3cccnc23)ccc2ccccc12 7.36 µM
CCOC(=O)CSc1nc(N)c(C#N)cc1C#N 8.26 µM
O=C(c1cccc(C(F)(F)F)c1)C1CCCN(C(=O)CN2CCCC2=O)C1 (centres undefined) 3.29 µM
CCOC(=O)c1c(C)[nH]c(N=Nc2cccc(OC)c2)c1C 0.927 µM
NC(=O)c1ccc(NC(=O)c2cnc3ccccc3n2)cc1 7.36 µM
CC1CCC/C(=C\Nc2ccc(O)cc2)C1=O (centres undefined) 10.4 µM
O=C(Nc1ccc(N2CCOCC2)c(Cl)c1)C1CCCCC1 16.5 µM
c1ccc2c(SCc3cn4ccccc4n3)nncc2c1 14.7 µM
CN(c1ccccc1)c1ccc(/C=N/N2CCOCC2)cc1 1.47 µM
COc1ccccc1-c1cnn2c(N3CCOCC3)cc(C)nc12 14.7 µM
O=C(c1ccc(-c2cccc(Cl)c2Cl)o1)N1CCOCC1 4.65 µM
CCOC(=O)c1c(C)[nH]c2cc(Br)c(O)cc12 16.5 µM
Clc1ccc(/C=N/Nc2ncnc3nc[nH]c23)cc1 1.65 µM
Cc1nn(-c2cccc([N+](=O)[O-])c2)c(N)c1-c1ccccc1 4.14 µM
O=C(COc1ccc2ccccc2c1Br)NC(=S)Nc1cccc(CO)c1 20.7 µM
CC(C)(C)c1ccc(NC(=O)c2ccc(=O)[nH]n2)cc1 0.826 µM
CCc1ccc(C(=O)NC(=S)Nc2ccc3c(c2)OCCO3)cc1 2.07 µM
Cc1ccc2nc(-c3ccc(Cl)c(NC(=O)c4ccc5c(c4)OCCO5)c3)oc2c1 7.36 µM
CCOC(=O)Nc1sc2c(c1C#N)CCC(C)C2 (centres undefined) 5.21 µM
Cc1nc(SCc2ccccc2)nc2c1CCC2 5.85 µM
COc1ccc(-c2noc(-c3ccccc3Cl)n2)cc1OC 1.47 µM
Cc1c(-c2ccccc2)[nH]n2c(=O)c3c(nc12)CCCC3 2.93 µM
CC(=O)c1ccc(N/C=C\C(=O)c2ccc(C)cc2)cc1 1.31 µM
Cc1cc(C)cc(C(=O)NC(=S)Nc2ccc3c(c2)OCCO3)c1 7.36 µM
N#Cc1c(/N=C/c2cccs2)sc2c1CCCCC2 0.464 µM
O=C(CNC(=O)c1ccccc1F)c1ccc(Br)cc1 1.47 µM
Cc1ccc(NC(=O)c2c(Cl)nc3ccccn23)cc1 2.93 µM
CSCc1ccc(C(=O)Nc2ccc(C(N)=O)cc2)cc1 1.65 µM
CN1/C(=C\C(=O)c2cccc([N+](=O)[O-])c2)Sc2ccccc21 0.329 µM
CCC(=O)Nc1ccc(-c2csc(C)n2)cc1 7.36 µM
N/C(=N\OC(=O)COc1ccccc1)c1ccccn1 5.21 µM
CCOC(=O)c1ccccc1N/C=C/C(=O)c1cccs1 9.27 µM
N/C(=N\OC(=O)c1cccc2ccccc12)c1ccncc1 16.5 µM
N/C(=N\OC(=O)C12CC3CC(CC(C3)C1)C2)c1ccccn1 5.21 µM
Clc1ccc(-c2csc(N3CCOCC3)n2)cc1 3.29 µM
O=C(Nc1ccccc1)c1ccc(-c2ccccc2Cl)o1 3.69 µM
NC1=NC(=O)/C(=C/c2cn(Cc3ccccc3)c3ccccc23)S1 9.27 µM
COCCN(CCOC)S(=O)(=O)c1ccc(C(=O)Nc2sc3c(c2C(N)=O)CCCCC3)cc1 5.21 µM
CSc1ccccc1NC(=O)c1cccc(S(=O)(=O)N2CCN(C)CC2)c1 14.7 µM
COc1cc(/C=C2\Oc3cc(O)ccc3C2=O)ccc1O 5.21 µM
CCC(=O)Nc1ccc(-c2ccc(N3CCCCC3)nn2)cc1 4.14 µM
COc1ccc(-n2ncc3c(N4CCCc5ccccc54)ncnc32)cc1 0.414 µM
Cc1cccc2nc(CSc3ccc(Cl)cc3)cn12 4.14 µM
COc1cnn(-c2ccc(Br)cc2)c(=O)c1SCc1ccccc1 13.1 µM
c1ccc2nc(SCc3cn4ccccc4n3)cnc2c1 9.27 µM
O=C(/C=C\c1ccc(-c2cccc([N+](=O)[O-])c2)o1)N1CCOCC1 9.27 µM
O=C(OCc1ccccc1)N1CCc2ccccc21 1.17 µM
O=C(NC1CCCC1)c1cc(-c2ccc(Cl)cc2Cl)on1 5.21 µM
Cc1ccc(/C=N/Nc2ccc(Cl)c(C(=O)O)c2)s1 0.165 µM
COc1ccccc1/C=N/Nc1nncc2ccccc12 4.65 µM
O=C(COc1ccccc1F)Nc1ccc2c(c1)OCCO2 1.17 µM
CCCNC(=O)c1cc(-c2ccc(OC)cc2)on1 0.927 µM
Nc1ccccc1C(=O)N/N=C1\C2CN3CCN(C2)CC1(c1ccccc1)C3 7.36 µM
Cc1nc(NC(=O)C2CCCC2)sc1Cc1ccc2c(c1)OCO2 9.27 µM
Cc1cc(/C=C\c2ccccc2)nc2ccccc12 7.36 µM
CCCC(=O)OCC(=O)Nc1ccc(N=Nc2ccccc2)cc1 3.69 µM
CCOc1ccc(NC(=O)c2cccs2)c([N+](=O)[O-])c1 0.826 µM
